The values that follow come from PubChem BioAssay (EPA / NIEHS).

Inconclusive results are not listed. Activity calls are given as the source filed them. The calls were made as follows: active = hit-call score of the fitted dose curve at least 0.9, where 1 is the maximum; inconclusive = response in the unintended direction; inactive = score below 0.9.

Usually AC50 stands for the concentration at which the activity in the assay is half-maximal.

The subject of one assay is Sodium/Iodide Symporter (NIS), SLC5A5 (gene 6528). Put plainly: CPHEA_Stoker_NIS_Inhibition_RAIU: CPHEA's Radioactive Iodide Uptake (RAIU) Assay for Sodium/Iodide Symporter (NIS) Inhibition, Stoker and Laws Labs (AID 2283841). The essentials: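 Iodide uptake read as CPM of intracellular 125I (final 329 pM) after 2 h room-temperature exposure in HEPES-buffered HBSS, pH 7.4. Human NIS-expressing HEK293T cells; six concentrations 0.001–100 uM, 0.5% DMSO, normalised to DMSO wells.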
As for `CCCCCCCCCCCCCC[N+](C)(C)C`, the AC50 was 19.2 µM (active).

As for `c1ccc2cc3c(ccc4ccccc43)cc2c1`, the AC50 was 50 µM (active).

As for `OCCC(F)(F)C(F)(F)C(F)(F)C(F)(F)C(F)(F)C(F)(F)F`, the result was inactive.

For `Cc1oc(-c2ccccc2)nc1CCOc1ccc(C[C@H](Nc2ccccc2C(=O)c2ccccc2)C(=O)O)cc1`, the AC50 was 42.5 µM (active).

With `CC[C@H](c1ccc(O)cc1)[C@@H](CC)c1ccc(O)cc1`, the AC50 was 50 µM (active).

`CCc1ccc(CCOc2ccc(CC3SC(=O)NC3=O)cc2)nc1` (stereo not drawn): the outcome was inactive.

For `O=C1OC2(c3ccccc31)c1cc(Br)c(O)c(Br)c1Oc1c2cc(Br)c(O)c1Br`, the AC50 is 14.1 µM (active).

As for `CC(=O)NC1(c2cccc(F)c2)CCN(CC[C@@]2(c3ccc(Cl)c(Cl)c3)CN(c3ccccc3)C(=O)CO2)CC1`, the result was inactive.

With `CCCCCCCCCCCCc1ccccc1S(=O)(=O)O`, the outcome was inactive.

Regarding `O=C(OCCOCCOC(=O)c1ccccc1)c1ccccc1`, the outcome was inactive.

With `Oc1cc2ccccc2c2ccccc12`, the result was inactive.

As to `ClC1=C(Cl)C(Cl)(Cl)C(Cl)=C1Cl`, the AC50 was 19.1 µM (active).

As to `CC1=C(/C=C/C(C)=C/C=C/C(C)=C/C(=O)O)C(C)(C)CCC1`, the result was inactive.

Take `CC[C@H](C)[C@@H](C(=O)O)n1sc2ccccc2c1=O`: the outcome was inactive.

On to `CCC(=C(c1ccc(O)cc1)c1ccc(OCCN(C)C)cc1)c1ccccc1`, for which the outcome was inactive.

`O=C(O)c1ccccc1C(c1ccc(O)cc1)c1ccc(O)cc1`: the outcome was inactive.

Turning to `c1ccc2c(c1)Cc1ccccc1-2`, the outcome was inactive.

Regarding `NC(=O)N1C(=O)C(C(=O)c2cc(Cl)cs2)c2cc(F)c(Cl)cc21` (stereo not drawn), the result was inactive.

As to `CCCCCCCCCCCCN1CCCC1=O`, the outcome was inactive.

As to `CC(C)(C)c1ccc(O)c(C(C)(C)C)c1`, the AC50 was 50 µM (active).

Turning to `Cc1cc(CCN2CCN(c3nsc4ccccc34)CC2)cc2c1NC(=O)CC2(C)C`, the result was inactive.

For the compound `FC(F)(I)C(F)(F)C(F)(F)C(F)(F)C(F)(F)C(F)(F)I`, the AC50 was 5.79 µM (active).

Take `O=C(O)Cc1cc(I)c(Oc2cc(I)c(O)c(I)c2)c(I)c1`: the outcome was inactive.

Test system in another assay: not listed separately
Put plainly: CPHEA_Stoker_NIS_Cytotoxicity: Cytotoxicity Assessment for CPHEA's Radioactive Iodide Uptake (RAIU) Assay for Sodium/Iodide Symporter (NIS) Inhibition, Stoker and Laws Labs (AID 2283897).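 As to AC50: active means loss of ATP signal versus DMSO meaning cytotoxicity.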 The procedure, abridged: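 CellTiter-Glo ATP luminescence gauged viability in HEK293T cells expressing human NIS after 2 h chemical exposure. Concentrations ran 0.001–100 uM in 0.5% DMSO; DMSO served as baseline for the loss-of-signal fit.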
As to `CCCCCCCCCCCCCC[N+](C)(C)C`, the result was inactive.

As for `c1ccc2cc3c(ccc4ccccc43)cc2c1`, the outcome was inactive.

Consider `Cc1oc(-c2ccccc2)nc1CCOc1ccc(C[C@H](Nc2ccccc2C(=O)c2ccccc2)C(=O)O)cc1`, for which the AC50 is 9.21 µM (active).

In the case of `CC[C@H](c1ccc(O)cc1)[C@@H](CC)c1ccc(O)cc1`, the AC50 was 9.92 µM (active).

As for `CCc1ccc(CCOc2ccc(CC3SC(=O)NC3=O)cc2)nc1` (stereo not drawn), the result was inactive.

Take `O=C1OC2(c3ccccc31)c1cc(Br)c(O)c(Br)c1Oc1c2cc(Br)c(O)c1Br`: the outcome was inactive.

On to `CC(=O)NC1(c2cccc(F)c2)CCN(CC[C@@]2(c3ccc(Cl)c(Cl)c3)CN(c3ccccc3)C(=O)CO2)CC1`, for which the outcome was inactive.

For the compound `CCCCCCCCCCCCc1ccccc1S(=O)(=O)O`, the result was inactive.

`O=C(OCCOCCOC(=O)c1ccccc1)c1ccccc1`: the outcome was inactive.

For `CN1CCN(c2ccccc2/C=C2\SCCN(c3ccc(Cl)c(Cl)c3)C2=O)CC1`, the outcome was inactive.

Turning to `Oc1cc2ccccc2c2ccccc12`, the result was inactive.

Turning to `ClC1=C(Cl)C(Cl)(Cl)C(Cl)=C1Cl`, the outcome was inactive.

As to `c1ccc2c(c1)ccc1ccccc12`, the result was inactive.

On to `CC1=C(/C=C/C(C)=C/C=C/C(C)=C/C(=O)O)C(C)(C)CCC1`, for which the outcome was inactive.

For the compound `CC[C@H](C)[C@@H](C(=O)O)n1sc2ccccc2c1=O`, the outcome was inactive.

Consider `CCC(=C(c1ccc(O)cc1)c1ccc(OCCN(C)C)cc1)c1ccccc1`, for which the result was inactive.

`O=C(O)c1ccccc1C(c1ccc(O)cc1)c1ccc(O)cc1`: the outcome was inactive.

As to `c1ccc2c(c1)Cc1ccccc1-2`, the outcome was inactive.

For `NC(=O)N1C(=O)C(C(=O)c2cc(Cl)cs2)c2cc(F)c(Cl)cc21` (stereo not drawn), the outcome was inactive.

Consider `CCCCCCCCCCCCN1CCCC1=O`, for which the outcome was inactive.

Consider `CC(C)(C)c1ccc(O)c(C(C)(C)C)c1`, for which the AC50 is 9.92 µM (active).

`Cc1cc(CCN2CCN(c3nsc4ccccc34)CC2)cc2c1NC(=O)CC2(C)C`: the AC50 is 9.92 µM (active).

`CC#C[C@]1(O)CC[C@H]2[C@@H]3CCC4=CC(=O)CCC4=C3[C@@H](c3ccc(N(C)C)cc3)C[C@@]21C`: the outcome was inactive.

For the compound `CC(C)(C)c1cccc(C(C)(C)C)c1O`, the result was inactive.

Take `O=C(O)Cc1cc(I)c(Oc2cc(I)c(O)c(I)c2)c(I)c1`: the result was inactive.
